# Screens: PubChem BioAssay, National Center for Advancing Translational Sciences (NCATS)
# D2 antag: D2 dopamine receptor (human) antagonism. P14416. HEK293 TREx D2 cells, calcium flux, dopamine EC80. inhibition, % at 10 µM. hit rate 2% among 340,000; in the data active means inhibition above about 30%; inactive means below that, where a call was filed; further: 0% is about no effect
# Target sequence (P14416 whole entry, looked up): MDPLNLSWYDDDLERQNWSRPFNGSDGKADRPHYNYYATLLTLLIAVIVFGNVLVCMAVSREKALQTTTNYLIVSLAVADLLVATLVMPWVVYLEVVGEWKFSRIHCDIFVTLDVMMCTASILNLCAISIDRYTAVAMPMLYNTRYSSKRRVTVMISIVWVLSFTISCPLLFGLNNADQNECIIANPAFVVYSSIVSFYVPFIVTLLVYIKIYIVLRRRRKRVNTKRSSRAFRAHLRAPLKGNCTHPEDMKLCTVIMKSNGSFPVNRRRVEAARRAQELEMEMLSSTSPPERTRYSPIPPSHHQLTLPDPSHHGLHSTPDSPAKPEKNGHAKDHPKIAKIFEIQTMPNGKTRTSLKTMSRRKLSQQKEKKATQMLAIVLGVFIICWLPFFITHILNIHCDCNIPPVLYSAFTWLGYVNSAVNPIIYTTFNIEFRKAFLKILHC
#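 Compounds are added to dye-loaded, induced HEK293 T-REx cells coupled to calcium release via D2; after a 3 min kinetic read an EC80 dopamine stimulus is given and fluorescence is recorded for 3 more min.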
# D2 ag-1: agonists of human D2 dopamine receptor (beta-arrestin); P14416; DiscoveRx PathHunter D2 beta-arrestin, luminescence, 90 min; 100% = 57 uM dopamine signal; activation, % (concentration not given with the values); hit rate 0.084% among 360,000; AID 624465; in the data active means activation above about 40%; inconclusive means between about 15% and that limit
#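 Agonist mode: compounds alone added to overnight-plated D2 PathHunter cells for 90 min at 37 C, with 57 uM final dopamine (EC100) defining full response. Beta-arrestin recruitment detected by chemiluminescent reagent, read after 1 h at ambient temperature.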
# D2 PAM-1: positively modulates the human D2 dopamine receptor allosterically | hit rate 0.34% among 340,000 | potentiation, % at 10 µM | HEK293 T-REx D2, calcium flux, EC20 dopamine potentiation | AID 485347;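 active means potentiation over 3 SD above the plate norm, cut at about 30% in these data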; further: 0% is about no effect
#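 Cells plated with tetracycline inducer and held overnight at 30 C; calcium dye loaded 30–90 min at room temperature; baseline taken, compound added and read 180 s; EC20 dopamine then added and read 180 s.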
# D2 ag-2: agonists of human D2 dopamine receptor; HEK293 T-REx D2 cells, calcium flux agonist mode; activation, % at 2 µM; hit rate 0.53% among 340,000; AID 485358;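 active means activation over 3 SD above normal in the single-dose calcium agonist read, cut at about 30% in these data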; further: 0% is about no effect
#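 Calcium-flux readout, 1 cycle/sec over 180 s following compound pin transfer, in inducible HEK293 Trex D2 cells (force-coupled); dopamine controls included. Positive calcium responses during this window marked compounds as potential agonists.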
# D2 PAM-2: potentiates the human D2 dopamine receptor allosterically; DiscoveRx D2 beta-arrestin cells, luminescence, 90 min; 100% = 57 uM dopamine signal; AID 624464; potentiation, % (concentration not given with the values); hit rate 0.23% among 360,000; in the data active means potentiation above about 50%; inconclusive means mostly about 30% to 49%
#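 PathHunter beta-arrestin assay in DiscoveRx D2 cells. Compounds were added with an EC20 of dopamine (50 nM final) for 90 min at 37 deg C. Luminescence was read 1 h after detection reagent, with 57 uM dopamine as the EC100 control.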
# Numbers without * were called inactive; ? = inconclusive; nt = not tested or not shown. Hits are enriched below; roughly 2.4% of the tested compounds scored in any of these assays.
SMILES,D2 antag,D2 ag-1,D2 PAM-1,D2 ag-2,D2 PAM-2
COc1ccc(C2CC(c3cc(Br)ccc3F)n3nnnc3N2)cc1 (centres undefined),12,0,34*,0,19
CC(C)N=c1scc(-c2ccco2)n1/N=C/c1ccc(O)c(O)c1,3,9,-3,3,15
Cc1cnc(CN2CCCC(C(=O)c3ccc4c5c(cccc35)CC4)C2)[nH]1 (centres undefined),7,-4,-32,-1,-16
COC(=O)C1CCN(S(=O)(=O)c2ccc(NC(C)=O)cc2)CC1,-17,-4,2,1,-19
Nc1nnc(CC(=O)N/N=C/c2cccc(OCCOc3ccccc3)c2)s1,31*,-1,0,-1,21
CN1CCC(=O)N([C@H](CSc2ccccc2)c2ccccc2)CC1,6,-3,-18,-1,-18
Cn1c(=O)c(NCCO)c2c3c(cccc31)C(=O)c1ccccc1-2,82*,-4,-26,126*,-8
COc1ccccc1N1CCN(C(=O)Cn2ncc3c(=O)oc4ccccc4c32)CC1,nt,nt,25,-1,nt
CN(CC(=O)Nc1ccc(F)cc1)C(=O)CSc1ccc2c(c1)OCCO2,9,-2,-16,0,-2
CCOc1ccc(OCC(=O)OCc2csc(CC(=O)Nc3ccccc3C)n2)cc1,7,1,42*,1,6
CC1Cc2ccccc2N1C(=O)COC(=O)c1ccco1 (centres undefined),nt,1,nt,nt,-10
CC12CN3CC(C)(CN(C1)C3c1ccc(Br)cc1O)C2 (centres undefined),36*,-3,-22,1,-13
O=C(OCc1nnc(-c2ccc([N+](=O)[O-])cc2)o1)C1CCN(C(=O)c2ccc(Cl)cc2)CC1,-3,6,1,0,13
CCc1ccc(NC(=O)C(=O)NCCN2CCN(C(=O)c3ccc(OC)cc3)CC2)cc1,nt,-3,nt,nt,-17
Cc1c2cnn(-c3ccccc3)c(=O)c2c(C)n1CCCC(=O)Nc1ccc(F)cc1F,nt,nt,2,1,nt
Cc1nc(C)n(CC(C)C(=O)N2CCN(S(=O)(=O)c3ccccc3)CC2)n1 (centres undefined),32*,-2,-15,-1,-1
COc1ccc2nc(SC)c(C#N)cc2c1,55*,0,-5,-1,5
CC1=C(c2ccc(C)cc2)S(=O)(=O)NC1=NCCCN1CCN(c2ccccc2F)CC1,nt,nt,-6,-1,nt
O=C(c1cc(-c2ccc(F)cc2)on1)N1CCCCCC1,10,-6,34*,-2,-4
CCC(C)Sc1nc2c(c(=O)[nH]c(=O)n2C)n1CCc1ccccc1 (centres undefined),-28,2,17,1,-11
CCN(CC)S(=O)(=O)c1ccc(NC2CCN(Cc3ccccc3)CC2)nc1,36*,-1,17,0,-7
Oc1ccc(Nc2nc(-c3ccc4ccccc4c3)cs2)cc1,3,nt,-1,1,nt
Cc1ccc(S(=O)(=O)Cc2ccc(C(=O)N3CCN(Cc4ccccc4)CC3)o2)cc1,-9,nt,51*,-1,nt
COc1ccc(Cn2ccc3nc(C)c(C(=O)N4CCN(c5ccccc5OC)CC4)cc3c2=O)cc1,nt,nt,-8,nt,nt
CCOc1ccccc1C(=O)N1CC(=O)Nc2ccc(Cl)cc2C1c1ccccc1 (centres undefined),nt,nt,-7,0,nt
SMILES,D2 antag,D2 ag-1,D2 PAM-1,D2 ag-2,D2 PAM-2
CCOC(=O)c1sc2ccccc2c1S(=O)(=O)Nc1ccc(CC)cc1,nt,nt,0,0,nt
Cc1nn(-c2ccccc2)c2c1C1(C(=O)N(C(C)C)c3ccccc31)C(C#N)=C(N)O2 (centres undefined),12,11,-10,1,60*
Cc1cc(C)cc(NC(=O)C2CCCN(c3ncccn3)C2)c1 (centres undefined),50*,4,-8,-1,1
CCNC(=O)CC1C(=O)N(c2ccccc2)C(=O)N1Cc1ccc(F)cc1 (centres undefined),nt,nt,2,0,nt
O=C(COC(=O)c1cc(-c2ccccc2)nc2ccccc12)c1ccc(Br)cc1,nt,nt,-1,nt,nt
O=C(Nc1c(C(=O)N2CCOCC2)cnn1-c1ccccc1)c1ccc([N+](=O)[O-])cc1,-6,7,2,0,-9
COc1ccc(-n2c(SCC(=O)Nc3ccccc3)nc3c(c2=O)SCC3)cc1,31*,-2,12,-1,-6
CC[C@H](C)[C@H](NC(=O)[C@H](Cc1ccc(O)cc1)NC(=O)[C@@H](N)C(C)C)C(=O)N[C@@H](Cc1cnc[nH]1)C(=O)N1CCC[C@H]1C(=O)N[C@@H](Cc1ccccc1)C(=O)O,34*,6,7,2,-4
CCCN1C(=O)/C(=C/c2c(N3CCNC(=O)C3CC(=O)OCC)nc3c(C)cccn3c2=O)SC1=S (centres undefined),4,-1,-4,81*,4
COC(=O)c1[nH]c2ccc(Cl)cc2c1NC(=O)C1CC1,-14,1,-2,0,-4
Cc1ccc(-n2nc3c(c2NC(=O)c2ccco2)CS(=O)C3)c(C)c1 (centres undefined),33*,-4,-1,0,2
CN1CCC(N(C)S(=O)(=O)c2ccc(F)cc2F)CC1,33*,-2,-8,2,-15
CCC1(c2ccccc2)NC(=O)N(CC(=O)Nc2cc(S(=O)(=O)N3CCCCCC3)ccc2OC)C1=O (centres undefined),nt,8,nt,nt,63*
COc1ccc(OC)c(NC(=O)CN(C)S(=O)(=O)c2ccc3[nH]c4c(c3c2)CCCC4)c1,nt,nt,-4,-1,nt
CC(=O)Nc1cccc(C(=O)/C=C/c2ccc(/C=C/C(=O)c3cccc(NC(C)=O)c3)cc2)c1,0,nt,-4,1,nt
Cc1ccc(CSc2nc3ccccc3c(=O)n2C)cc1,34*,-1,1,2,-6
COc1cccc(NC(=O)CSc2nnc(NC(=O)NC3CCCCC3)s2)c1,nt,nt,15,0,nt
COc1ccc(CCC(=O)NNC(=O)Nc2cccc(Cl)c2)cc1,-8,1,5,0,-5
CCOC(=O)C1=NOC(CNC(=O)c2c(-c3ccccc3Cl)noc2C)C1 (centres undefined),-8,-1,3,1,-13
Cn1ncc2c(O/N=C(\N)c3ccc(C(C)(C)C)cc3)ncnc21,-1,86*,13,0,85*
Cn1c(=O)cc(OCCCC(=O)NCCN2CCN(c3ccccc3F)CC2)c2ccccc21,36*,-2,-25,32*,-9
CNCCCCOc1ccccc1-c1ccccc1,-16,-2,-31,1,-37
COc1ccc(CC2CC(=O)N(c3ccc(C)cc3)C2=O)cc1 (centres undefined),-7,7,0,0,-2
CCOc1ccc(N2CC(C(=O)NCCc3ccc(S(N)(=O)=O)cc3)CC2=O)cc1 (centres undefined),38*,-2,14,1,-6
Cc1cc(Br)cc2c1N(Cc1ccccc1OC(C)C)C(=O)C2=O,nt,nt,0,0,nt
O=C(CN1CCN(Cc2ccccc2)CC1)NC(=O)NC1CCCCC1,-4,-4,13,0,-20
Cc1cc(C)c(O)c(-c2cc(C(=O)Nc3ccc(S(=O)(=O)N4CCOCC4)cc3)[nH]n2)c1,-7,4,36*,1,16
Cc1ccc(C)c(NC(=O)C(Cc2ccccc2)N2Cc3ccccc3C2=O)c1 (centres undefined),nt,nt,3,nt,nt
N#CC1(NC(=O)COC(=O)c2ncc(Cl)c(Cl)c2Cl)CCCCC1,-4,0,7,1,26
